The values that follow come from PubChem BioAssay.

Assay [1] relates to Wnt5a (protein binding on small-molecule microarray). The assay is described as follows: Wnt5a binders on small-molecule microarray, primary screen, biophysical, 635/667 nm fluorescence (AID 1142).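 Note: fluorescence read at 667 nm with signal to noise per printed feature.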 To be noted: 635 nm fluorescence, higher = more signal.
Assay [2] is described as follows: cell viability in Huh7 cells, primary screen, cytotoxicity control for HCV replication inhibitor project, CellTiter-Glo luminescence, basal, 48 h (AID 1143).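 Note: Huh7 hepatoma cells carrying a hepatitis C replication reporter with no stimulus; test concentration not given here.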 The following applies: Huh7 HCV replicon, higher = more signal, called active from +8 up or from −8 down.
Assay [3] is described as follows: P. aeruginosa biofilm formation inhibitors, primary screen, PAO1 strain, BacTiter-Glo luminescence, LB-PBS (AID 1144). To be noted: 12 h, higher = more signal.
Assay [4] in a line: CREB reporter modulators without forskolin, primary screen, cell-based, PC12, CRE-LacZ reporter, unstimulated (AID 1145). The following applies: no forskolin, luminescence, 4.5 h, higher = more signal, called active from +8 up or from −8 down.
Assay [5] in a line: CREB reporter modulators under forskolin, primary screen, cell-based, PC12, CRE-LacZ reporter, forskolin-stimulated (AID 1146).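 Note: PC12 cells with 6xCRE LacZ reporter stimulated by forskolin 10 µM; beta-galactosidase reporter signal reflecting CREB driven transcription.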 To be noted: luminescence, 4.5 h, higher = more signal, called active from +8 up or from −8 down.
The target of assay [6] is Streptavidin (Streptomyces avidinii) (UniProt P22629). The assay is described as follows: streptavidin binders on small-molecule microarray, primary screen, artefact control for SMM compound annotation, biophysical, 635/667 nm fluorescence (AID 1147).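 Note: signal reflects streptavidin binding to arrayed compounds as a control protein.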 To be noted: streptavidin binding, higher = more signal.
Chain of Streptavidin (Streptomyces avidinii) (P22629 whole entry, looked up): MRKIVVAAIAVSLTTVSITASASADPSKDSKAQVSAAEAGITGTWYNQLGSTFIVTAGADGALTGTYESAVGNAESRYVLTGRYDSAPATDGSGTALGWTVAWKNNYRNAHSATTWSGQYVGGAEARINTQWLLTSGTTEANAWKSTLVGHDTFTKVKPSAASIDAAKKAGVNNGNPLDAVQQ
Assay [7] can be described thus: small-molecule binders of probe aInhba, primary screen, biochemical, small-molecule microarray, 635/667 nm fluorescence (AID 1148).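 Note: score merges 667nm spot fluorescence with signal-to-noise for antibody binding to printed compounds.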 To be noted: higher = more signal.
For assay [8], the target named is Torsin-1A (Homo sapiens) (UniProt O14656). The assay is described as follows: torsin A binders from cell lysate, primary screen, small-molecule microarray, wild-type, 635/667 nm (AID 1149). To be noted: COS7 hTOR1A-WT lysate, 635 nm fluorescence, higher = more signal.
Chain of Torsin-1A (Homo sapiens) (O14656 whole entry, looked up): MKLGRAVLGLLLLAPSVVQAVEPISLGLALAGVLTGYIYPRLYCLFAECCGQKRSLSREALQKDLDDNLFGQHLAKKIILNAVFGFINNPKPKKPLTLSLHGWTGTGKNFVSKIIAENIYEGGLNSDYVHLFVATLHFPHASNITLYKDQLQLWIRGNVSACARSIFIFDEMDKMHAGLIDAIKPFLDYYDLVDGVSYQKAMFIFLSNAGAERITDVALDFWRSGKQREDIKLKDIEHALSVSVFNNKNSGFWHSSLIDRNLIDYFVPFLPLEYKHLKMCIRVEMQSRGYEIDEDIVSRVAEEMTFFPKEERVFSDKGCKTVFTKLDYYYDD
Assay [9] has the same target. The assay is described as follows: small-molecule binders of mutant TOR1A in lysate, primary screen, cell lysate, small-molecule microarray, COS7 lysate, 635/667 nm fluorescence (AID 1150).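 Note: score pools 667 nm emission and signal to noise measuring lysate protein binding.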 The following applies: COS7 hTOR1A mutant lysate, 635 nm fluorescence, higher = more signal.
In assay [10] the test system is Sonic hedgehog protein (Shh). The assay is described as follows: small-molecule binders of Shh protein, primary screen, biochemical, small-molecule microarray, 635/667 nm fluorescence (AID 1151).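 Note: Shh protein binding to compounds spotted on small-molecule microarray slides; score combines spot fluorescence intensity with signal-to-noise across triplicate slides.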 To be noted: small-molecule microarray binding, 635 nm fluorescence; higher = more signal.
Assay [11] in a line: E. coli DRC41 culture turbidity changes, primary screen, E. coli filamentation inducer project, strain DRC41, OD650, 48 h (AID 1152).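 Note: E. coli MC1000 strain DRC41 lacking acrAB efflux pump and sulA.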 To be noted: E. coli DRC41 (acrAB sulA), higher = more signal, called active from +8 up or from −8 down.
The nature of assay [12]: small-molecule binders of probe aLefty1, primary screen, biochemical, small-molecule microarray, 635/667 nm fluorescence (AID 1153).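 Note: score merges spot fluorescence with signal-to-noise ratio from the scanned slide images.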 The following applies: higher = more signal.
Assay [13] in a line: PSAC antagonists in infected red cells, primary screen, cell-based, P. falciparum Indochina, OD700, 1 h (AID 1154). To be noted: P. falciparum Indochina infected RBC osmotic lysis, higher = more signal, called active from +8 up or from −8 down.
Assay [14] in a line: PSAC antagonists in infected red cells, primary screen, cell-based, P. falciparum Indochina, OD700, 2 h (AID 1155).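 Note: lysis reports solute entry through the parasite surface anion channel PSAC; channel blockers reduce lysis of infected cells.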 To be noted: P. falciparum Indochina infected erythrocytes, osmotic lysis OD700; higher = more signal, called active from +8 up or from −8 down.
Assay [15] can be described thus: osmotic lysis modulators in infected erythrocytes, primary screen, PSAC antagonist project, cell-based, P. falciparum Indochina, OD700, 3 h (AID 1156). To be noted: higher = more signal, called active from +8 up or from −8 down.
A short description of assay [16]: PSAC antagonists in infected red cells, primary screen, cell-based, P. falciparum Indochina, OD700, 18 h (AID 1157). To be noted: P. falciparum Indochina infected erythrocytes, osmotic lysis OD700, 18 h; higher = more signal, called active from +8 up or from −8 down.
A short description of assay [17]: modulators of S6 phosphorylation in cells, primary screen, cell-based, A549, cytoblot, luminescence, serum-stimulated (AID 1158).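 Note: serum-stimulated A549 lung adenocarcinoma cells; signal is phosphorylated S6 detected by cytoblot immunostaining with HRP secondary.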 The following applies: A549 phospho-S6 cytoblot, 5 h, higher = more signal.
The target in assay [18] is NADPH oxidase 2 (Homo sapiens) (UniProt P04839). The assay is described as follows: NOX2-dependent H2O2 signal modulators, primary screen, NOX inhibitor project, cell-based, HEK293-NOX2, PMA-stimulated, Amplex Red fluorescence (AID 1159). Note: test concentration not given here. The following applies: 45 min, higher = more signal, called active from +8 up or from −8 down.
Chain of NADPH oxidase 2 (Homo sapiens) (P04839 whole entry, looked up): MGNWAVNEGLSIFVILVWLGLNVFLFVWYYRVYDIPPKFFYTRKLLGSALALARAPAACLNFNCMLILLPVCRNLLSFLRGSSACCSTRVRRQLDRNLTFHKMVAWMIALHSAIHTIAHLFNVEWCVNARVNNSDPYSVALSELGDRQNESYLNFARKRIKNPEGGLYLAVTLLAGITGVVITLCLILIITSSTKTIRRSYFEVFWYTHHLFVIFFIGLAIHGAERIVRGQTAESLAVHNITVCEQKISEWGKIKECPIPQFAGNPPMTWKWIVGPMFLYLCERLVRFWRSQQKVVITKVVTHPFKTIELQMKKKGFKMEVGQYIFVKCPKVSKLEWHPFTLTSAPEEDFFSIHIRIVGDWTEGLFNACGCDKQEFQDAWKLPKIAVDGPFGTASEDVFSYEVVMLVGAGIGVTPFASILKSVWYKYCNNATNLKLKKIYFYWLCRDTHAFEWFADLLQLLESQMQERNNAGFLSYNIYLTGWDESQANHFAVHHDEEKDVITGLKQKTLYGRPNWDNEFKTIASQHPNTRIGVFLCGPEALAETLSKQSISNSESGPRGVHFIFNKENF
Assay [19] has as its target NADPH oxidase 4 (Homo sapiens) (UniProt Q9NPH5). The assay is described as follows: NOX4-dependent H2O2 signal modulators, primary screen, NOX inhibitor project, cell-based, HEK293-NOX4, tetracycline-induced, Amplex Red fluorescence (AID 1160). To be noted: 45 min, higher = more signal, called active from +8 up or from −8 down.
Assay [20] deals with NADPH oxidase 5 (Homo sapiens) (UniProt Q96PH1). The assay is described as follows: NOX5-dependent H2O2 signal modulators, primary screen, NOX inhibitor project, cell-based, HEK293-NOX5, Amplex Red fluorescence (AID 1161). The following applies: HEK293-NOX5, ionomycin, 45 min, higher = more signal.
Chain of NADPH oxidase 5 (Homo sapiens) (Q96PH1 whole entry, looked up): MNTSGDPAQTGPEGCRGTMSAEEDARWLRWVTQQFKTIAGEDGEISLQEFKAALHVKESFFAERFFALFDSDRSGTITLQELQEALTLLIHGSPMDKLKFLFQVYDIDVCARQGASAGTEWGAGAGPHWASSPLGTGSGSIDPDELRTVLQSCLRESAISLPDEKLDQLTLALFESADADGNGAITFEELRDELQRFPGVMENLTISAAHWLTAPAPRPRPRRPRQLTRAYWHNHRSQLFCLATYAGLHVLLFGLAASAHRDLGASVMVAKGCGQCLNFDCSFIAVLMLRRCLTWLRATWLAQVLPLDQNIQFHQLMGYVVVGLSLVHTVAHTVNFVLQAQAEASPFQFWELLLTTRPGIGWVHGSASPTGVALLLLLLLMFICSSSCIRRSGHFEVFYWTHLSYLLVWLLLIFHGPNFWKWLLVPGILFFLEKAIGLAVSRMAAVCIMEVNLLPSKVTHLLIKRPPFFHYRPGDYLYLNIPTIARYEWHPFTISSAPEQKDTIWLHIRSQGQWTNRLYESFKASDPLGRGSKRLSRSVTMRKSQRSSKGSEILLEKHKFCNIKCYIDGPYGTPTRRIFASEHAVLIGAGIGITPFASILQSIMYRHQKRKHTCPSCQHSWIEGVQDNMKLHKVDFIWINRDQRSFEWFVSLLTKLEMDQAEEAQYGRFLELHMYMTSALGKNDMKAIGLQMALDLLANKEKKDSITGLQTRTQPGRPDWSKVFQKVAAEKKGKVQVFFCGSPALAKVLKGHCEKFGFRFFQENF

The source made the active and inactive calls. Unless noted, the rule behind the calls is not given here.

Chain of NADPH oxidase 4 (Homo sapiens) (Q9NPH5 whole entry, looked up): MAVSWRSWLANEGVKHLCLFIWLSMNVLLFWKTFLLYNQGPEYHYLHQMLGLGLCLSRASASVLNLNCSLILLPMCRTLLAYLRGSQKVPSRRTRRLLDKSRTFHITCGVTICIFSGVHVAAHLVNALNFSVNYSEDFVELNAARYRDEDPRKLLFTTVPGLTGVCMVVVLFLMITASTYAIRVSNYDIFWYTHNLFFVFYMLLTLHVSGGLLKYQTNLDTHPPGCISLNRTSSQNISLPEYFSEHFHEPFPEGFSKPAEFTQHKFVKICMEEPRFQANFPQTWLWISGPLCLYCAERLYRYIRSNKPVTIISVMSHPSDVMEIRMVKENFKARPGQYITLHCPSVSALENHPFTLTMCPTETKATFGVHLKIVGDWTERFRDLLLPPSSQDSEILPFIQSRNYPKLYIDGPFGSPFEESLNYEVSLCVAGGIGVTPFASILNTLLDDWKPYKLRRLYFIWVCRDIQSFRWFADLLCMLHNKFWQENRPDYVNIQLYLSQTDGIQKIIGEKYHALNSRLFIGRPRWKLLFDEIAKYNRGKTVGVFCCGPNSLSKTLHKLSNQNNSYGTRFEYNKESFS

On to `[N-]=[N+]=NCc1ccccc1C[C@]1(C(=O)N2CCOCC2)COC(c2ccc(OCCCO)cc2)=N1`, for which the composite z-score in assay [1] came to 0.0879; in assay [6], 1.6; in assay [7], 0.0888; in [8], 1.71; in [9], 1.56; in [10], 0.179. This compound had a composite z-score in assay [12] of 0.691. Besides, the z-score in assay [2] was -3.07 (inactive); in [3], -0.983 (inactive); in assay [4], 1.69 (inactive); in [5], -0.931 (inactive); in [11], 2.57 (inactive); in assay [13], 26.6 (active). For the same compound, the z-score was 15 (active) in assay [14]; 3.85 (inactive) in assay [15]; 2.64 (inactive) in assay [16]; 0.338 in assay [17]; -3.84 (inactive) in assay [18]; -0.698 (inactive) in assay [19]. Further, in assay [20], the z-score is -3.14.

Turning to `COCCOC(=O)N1C(=O)[C@@]2(c3cc(C#Cc4ccc(OC)cc4)ccc31)[C@H](C(=O)NC[C@H](O)c1ccccc1)[C@H]1C(=O)O[C@H](c3ccccc3)[C@H](c3ccccc3)N1[C@@H]2c1ccc(OCCO)cc1`, the composite z-score turned out to be 0.76 in assay [1]; 0.277 in assay [6]; 0.0184 in [7]; 0.161 in [8]; 0.963 in assay [9]; 1.62 in assay [10]. The compound further registered a composite z-score in assay [12] of 0.179. The z-score in assay [2] was -5.48 (inactive); in assay [3] it was -1.73 (inactive); in [4] it was -1.42 (inactive); in [5], -0.544 (inactive); in assay [11], 1.34 (inactive); in assay [13], 5.02 (inactive). The z-score in assay [14] is 1.45 (inactive); in assay [15], -0.191 (inactive); in assay [16], 0.312 (inactive); in [17], 2; in [18] it was -0.756 (inactive); in [19], -2.17 (inactive). For the same compound, the z-score in assay [20] is -2.61.

`CCOC(=O)C[C@H]1[C@H](OC(=O)c2ccccc2-c2ccccc2)[C@@H](NC(=O)c2ccc3ccccc3n2)c2cc(OCCCO)ccc2N1C(=O)c1ccccc1`: the composite z-score is 0.233 in assay [1]; -0.197 in [6]; -0.0933 in assay [7]; -0.0653 in assay [8]; 0.182 in [9]; 1.37 in assay [10]. Besides, the composite z-score in assay [12] was determined as 0.0355. Moreover, the z-score in [2] is -0.0416 (inactive); in assay [3], 1.12 (inactive); in assay [4], 2.57 (inactive); in [5] it was 0.655 (inactive); in assay [11], -1.04 (inactive); in assay [13], 1.35 (inactive). Besides, the z-score is 0.496 (inactive) in assay [14]; 0.667 (inactive) in [15]; 0.305 (inactive) in assay [16]; -0.35 in assay [17]; 0.838 (inactive) in assay [18]; 1.23 (inactive) in assay [19]. This compound gave a z-score in assay [20] of 2.31.

In the case of `CN1C(=O)C2C(C1=O)C1C=C(CCCO)C2C(c2cccs2)N1Cc1cc2c(cc1Br)OCO2` (stereo not given), the composite z-score in assay [1] is 0.418; in assay [6] it was 2.27; in assay [7] it was 0.233; in assay [8], 1.5; in assay [9] it was 1.95; in assay [10], 0.162. Further, in [12], the composite z-score was -0.0587. Moreover, the z-score in [2] is -1.8 (inactive); in assay [3], 0.482 (inactive); in assay [4], -0.374 (inactive); in assay [5], -0.101 (inactive); in assay [11], -0.139 (inactive); in assay [13], 25.1 (active). Moreover, the z-score in assay [14] was 15.9 (active); in [15], 0.0521 (inactive); in assay [16], 1.58 (inactive); in assay [17], 0.791; in assay [18], 0.196 (inactive); in [19], 0.0713 (inactive). Besides, the z-score in assay [20] came out at 0.741.

For `CS(=O)(=O)CCOC(=O)C1=CC(CCCO)=CC(C2CC2)N(Cc2cccc(OC(F)(F)F)c2)C=C1C(=O)OCCS(C)(=O)=O` (stereo not given), the composite z-score is 0.0607 in assay [1]; -0.358 in assay [6]; 0.0082 in [7]; 1.29 in assay [8]; 2.13 in assay [9]; 0.186 in assay [10]. This compound also yielded a composite z-score in [12] of 0.0392. Also, the z-score was -1.21 (inactive) in assay [2]; 0.154 (inactive) in assay [3]; 4.86 (inactive) in assay [4]; 0.0235 (inactive) in assay [5]; -1.07 (inactive) in [11]; 2.65 (inactive) in [13]. Moreover, the z-score is 0.404 (inactive) in assay [14]; -0.352 (inactive) in [15]; 0.675 (inactive) in assay [16]; -0.662 in assay [17]; 0.944 (inactive) in [18]; 0.19 (inactive) in assay [19]. Further, in [20], the z-score was -1.29.
